PubChem BioAssay (NCI)
The panel holds about 79,000 compounds, 15% with a hit somewhere; the sample as a whole holds those more often. Values without a mark were called inactive. Activity calls are given as the source filed them. Rule as the data show it: active = growth inhibition above about 70%; inactive = the rest.

Legend:
[1] = NCI Yeast Anticancer Drug Screen. Data for the rad52 strain (AID 147);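 also: 0% = growth of vehicle-treated control cultures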; settings: S. cerevisiae rad52 mutant growth inhibition, active compounds read high
Method in brief: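 Read-out: growth inhibition versus vehicle-treated controls. Cells were a DNA repair-deficient yeast strain treated with compounds.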

[2] = NCI Yeast Anticancer Drug Screen. Data for the rad50EPP+ strain (AID 151);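 also: 0% = growth of vehicle-treated control cultures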; settings: S. cerevisiae rad50 mutant strain, active compounds read high
Method in brief: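 Growth inhibition read against vehicle controls in rad50EPP+ yeast, a strain altered in DNA damage repair, after compound exposure.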

[3] = NCI Yeast Anticancer Drug Screen. Data for the mgt1 strain (AID 153); settings: S. cerevisiae mgt1 mutant growth inhibition, active compounds read high
Method in brief: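 mgt1 yeast grown with test compound; read-out is growth inhibition versus vehicle-treated cultures.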

[4] = NCI Yeast Anticancer Drug Screen. Data for the rad50 strain (AID 155);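 also: 0% = growth of vehicle-only cultures of the same strain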; settings: S. cerevisiae rad50 strain growth inhibition, active compounds read high
Method in brief: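 A DNA repair-deficient yeast mutant serves as the test organism; compound-induced growth inhibition is calculated against vehicle-treated cells.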

[5] = NCI Yeast Anticancer Drug Screen. Data for the mec2-1 strain (AID 157); settings: S. cerevisiae mec2-1 strain, active compounds read high
Method in brief: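 Yeast mec2-1 mutant treated with compound. Readout: growth inhibition vs vehicle controls.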

[6] = NCI Yeast Anticancer Drug Screen. Data for the rad14 strain (AID 159);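 also: 0% = growth of vehicle-treated control cultures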; settings: S. cerevisiae rad14 strain growth inhibition, active compounds read high
Method in brief: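 Vehicle-treated cultures served as the baseline for growth inhibition of a DNA repair-mutant yeast strain exposed to each compound.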

[7] = NCI Yeast Anticancer Drug Screen. Data for the sgs1 mgt1 strain (AID 161);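 also: 0% = growth of cultures given vehicle only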; settings: S. cerevisiae sgs1 mgt1 strain, active compounds read high
Method in brief: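 Inhibition of yeast growth, normalised to vehicle-treated controls, is reported for a strain bearing genetic alterations in DNA damage repair.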

[8] = NCI Yeast Anticancer Drug Screen. Data for the CLN2oe strain (AID 163);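 also: 0% = growth of vehicle-only control cultures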; settings: S. cerevisiae CLN2oe strain, active compounds read high
Method in brief: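 Read-out: yeast growth inhibition, expressed relative to vehicle-only controls. The strain bears an engineered cell-cycle alteration.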

[9] = NCI Yeast Anticancer Drug Screen. Data for the cln2 rad14 strain (AID 165);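 also: 0% = growth equal to vehicle treated cultures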; settings: S. cerevisiae cln2 rad14 strain, active compounds read high
Method in brief: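 cln2 rad14 yeast strain; compound exposure; growth inhibition read vs vehicle controls.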

[10] = NCI Yeast Anticancer Drug Screen. Data for the bub3 strain (AID 167); settings: S. cerevisiae bub3 mutant strain, active compounds read high
Method in brief: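 Inhibition values come from growth of compound-treated mutant yeast normalised to vehicle-treated controls.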

[11] = NCI Yeast Anticancer Drug Screen. Data for the wt2 strain (AID 169);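 also: 0% = growth of vehicle-treated yeast cultures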; settings: S. cerevisiae wt2 strain growth inhibition, active compounds read high
Method in brief: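 Read-out: growth inhibition versus vehicle-treated control cultures after compound exposure of the yeast strain.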

[12] = NCI Yeast Anticancer Drug Screen. Data for the mlh1 strain (AID 171);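 also: 0% = growth of vehicle-treated control cultures of the same strain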; settings: S. cerevisiae mlh1 strain growth inhibition, active compounds read high
Method in brief: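 Read-out: growth inhibition versus vehicle controls. Strain: engineered yeast with a defined DNA repair or cell cycle defect, compound-treated.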

[13] = NCI Yeast Anticancer Drug Screen. Data for the sgs1 strain (AID 173);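 also: 0% = growth of vehicle-only control cultures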; settings: S. cerevisiae sgs1 mutant, active compounds read high
Method in brief: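 Read-out: yeast growth inhibition relative to vehicle controls, following compound exposure of a strain with a defined DNA repair/cell cycle alteration.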

[14] = NCI Yeast Anticancer Drug Screen. Data for the mlh1 rad18 strain (AID 175); settings: S. cerevisiae mlh1 rad18 strain growth inhibition, active compounds read high
Method in brief: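 Yeast w/ defined DNA-repair lesions; compound exposure; growth vs vehicle controls → % inhibition.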

[15] = NCI Yeast Anticancer Drug Screen. Data for the rad18 strain (AID 177); settings: S. cerevisiae rad18 mutant growth inhibition, active compounds read high
Method in brief: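 Readout: growth inhibition vs vehicle controls. Cells: genetically altered yeast strain, DNA repair defect.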

[16] = NCI Yeast Anticancer Drug Screen. Data for the wt1 strain (AID 149);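 also: 0% = growth of vehicle-treated wt1 cultures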; settings: S. cerevisiae wt1 strain (SPY 50644) growth inhibition, active compounds read high
Method in brief: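 Vehicle-normalised growth inhibition; strain wt1; compound exposure.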

[17] = at 5.0 µM (retest, dose inferred, filed as 0.5)
[18] = at 50.0 µM (retest, dose inferred, filed as 5.0)

CC(=O)/C=C/c1cccc([N+](=O)[O-])c1
growth inhibition ([1]; at 1.2 µM): 2% | growth inhibition ([1]; at 3.7 µM): 4% | growth inhibition ([1]; at 11.0 µM): 9% | growth inhibition ([1]; at 33.0 µM): 29% | growth inhibition ([1]; at 100.0 µM): 86% (active) | growth inhibition ([2]; at 1.2 µM): 3% | growth inhibition ([2]; at 3.7 µM): 7% | growth inhibition ([2]; at 11.0 µM): 29% | growth inhibition ([2]; at 33.0 µM): 81% (active) | growth inhibition ([2]; at 100.0 µM): 98% (active) | growth inhibition ([3]; at 1.2 µM): 1% | growth inhibition ([3]; at 3.7 µM): 2% | growth inhibition ([3]; at 11.0 µM): 7% | growth inhibition ([3]; at 33.0 µM): 48% | growth inhibition ([3]; at 100.0 µM): 94% (active) | growth inhibition ([4]; at 1.2 µM): 0% | growth inhibition ([4]; at 3.7 µM): 3% | growth inhibition [4, 17]: -4% | growth inhibition ([4]; at 11.0 µM): 8% | growth inhibition ([4]; at 33.0 µM): 20% | growth inhibition [4, 18]: 84% (active) | growth inhibition ([4]; at 50.0 µM): 82% (active) | growth inhibition ([4]; at 100.0 µM): 89% (active) | growth inhibition ([5]; at 1.2 µM): 0% | growth inhibition ([5]; at 3.7 µM): 2% | growth inhibition [5, 17]: 2% | growth inhibition ([5]; at 11.0 µM): 3% | growth inhibition ([5]; at 33.0 µM): 29% | growth inhibition [5, 18]: 56% | growth inhibition ([5]; at 50.0 µM): 51% | growth inhibition ([5]; at 100.0 µM): 95% (active) | growth inhibition ([6]; at 1.2 µM): -2% | growth inhibition ([6]; at 3.7 µM): 0% | growth inhibition ([6]; at 11.0 µM): 7% | growth inhibition ([6]; at 33.0 µM): 21% | growth inhibition ([6]; at 100.0 µM): 91% (active) | growth inhibition [7, 17]: -3% | growth inhibition [7, 18]: 85% (active) | growth inhibition ([7]; at 50.0 µM): 48% | growth inhibition ([8]; at 1.2 µM): -2% | growth inhibition ([8]; at 3.7 µM): -2% | growth inhibition ([8]; at 11.0 µM): 1% | growth inhibition ([8]; at 33.0 µM): 6% | growth inhibition ([8]; at 100.0 µM): 44% | growth inhibition [9, 17]: 5% | growth inhibition [9, 18]: 4% | growth inhibition ([9]; at 50.0 µM): 6.15% | growth inhibition ([10]; at 1.2 µM): -4% | growth inhibition ([10]; at 3.7 µM): -5% | growth inhibition [10, 17]: 31% | growth inhibition ([10]; at 11.0 µM): -2% | growth inhibition ([10]; at 33.0 µM): 28% | growth inhibition [10, 18]: 89% (active) | growth inhibition ([10]; at 50.0 µM): 72.4% (active) | growth inhibition ([10]; at 100.0 µM): 91% (active) | growth inhibition ([11]; at 1.2 µM): 1% | growth inhibition ([11]; at 3.7 µM): 4% | growth inhibition ([11]; at 11.0 µM): 10% | growth inhibition ([11]; at 33.0 µM): 28% | growth inhibition ([11]; at 100.0 µM): 88% (active) | growth inhibition ([12]; at 1.2 µM): 2% | growth inhibition ([12]; at 3.7 µM): 1% | growth inhibition ([12]; at 11.0 µM): 10% | growth inhibition ([12]; at 33.0 µM): 32% | growth inhibition ([12]; at 100.0 µM): 95% (active) | growth inhibition ([13]; at 1.2 µM): 1% | growth inhibition ([13]; at 3.7 µM): 7% | growth inhibition ([13]; at 11.0 µM): 15% | growth inhibition ([13]; at 33.0 µM): 50% | growth inhibition ([13]; at 100.0 µM): 95% (active) | growth inhibition [14, 17]: 12% | growth inhibition [14, 18]: 94% (active) | growth inhibition ([14]; at 50.0 µM): 81.7% (active) | growth inhibition ([15]; at 1.2 µM): 1% | growth inhibition ([15]; at 3.7 µM): 2% | growth inhibition ([15]; at 11.0 µM): 21% | growth inhibition ([15]; at 33.0 µM): 22% | growth inhibition ([15]; at 100.0 µM): 77% (active)

O=C1C(=C2CCCC2)CCC1CN1CCCCC1 (stereo not drawn)
growth inhibition ([1]; at 1.2 µM): 3% | growth inhibition ([1]; at 3.7 µM): 16% | growth inhibition ([1]; at 11.0 µM): 20% | growth inhibition ([1]; at 33.0 µM): 64% | growth inhibition ([1]; at 100.0 µM): 96% (active) | growth inhibition ([16]; at 1.2 µM): 6% | growth inhibition ([16]; at 3.7 µM): 12% | growth inhibition ([16]; at 11.0 µM): 27% | growth inhibition ([16]; at 33.0 µM): 30% | growth inhibition ([16]; at 100.0 µM): 89% (active) | growth inhibition ([3]; at 1.2 µM): -10% | growth inhibition ([3]; at 3.7 µM): 5% | growth inhibition ([3]; at 11.0 µM): 13% | growth inhibition ([3]; at 33.0 µM): 54% | growth inhibition ([3]; at 100.0 µM): 95% (active) | growth inhibition ([4]; at 1.2 µM): 2% | growth inhibition ([4]; at 3.7 µM): 8% | growth inhibition [4, 17]: -3% | growth inhibition ([4]; at 11.0 µM): 9% | growth inhibition ([4]; at 33.0 µM): 60% | growth inhibition [4, 18]: 57% | growth inhibition ([4]; at 50.0 µM): 76.3% (active) | growth inhibition ([4]; at 100.0 µM): 95% (active) | growth inhibition ([5]; at 1.2 µM): -7% | growth inhibition ([5]; at 3.7 µM): -12% | growth inhibition [5, 17]: 6% | growth inhibition ([5]; at 11.0 µM): 9% | growth inhibition ([5]; at 33.0 µM): 70% (active) | growth inhibition [5, 18]: 60% | growth inhibition ([5]; at 50.0 µM): 68.7% | growth inhibition ([5]; at 100.0 µM): 96% (active) | growth inhibition ([6]; at 1.2 µM): 10% | growth inhibition ([6]; at 3.7 µM): 10% | growth inhibition ([6]; at 11.0 µM): 29% | growth inhibition ([6]; at 33.0 µM): 57% | growth inhibition ([6]; at 100.0 µM): 94% (active) | growth inhibition [7, 17]: 9% | growth inhibition [7, 18]: 57% | growth inhibition ([7]; at 50.0 µM): 58.9% | growth inhibition ([8]; at 1.2 µM): -16% | growth inhibition ([8]; at 3.7 µM): 11% | growth inhibition ([8]; at 11.0 µM): -1% | growth inhibition ([8]; at 33.0 µM): 40% | growth inhibition ([8]; at 100.0 µM): 91% (active) | growth inhibition [9, 17]: 4% | growth inhibition [9, 18]: 14% | growth inhibition ([9]; at 50.0 µM): 43.5% | growth inhibition ([10]; at 1.2 µM): 8% | growth inhibition ([10]; at 3.7 µM): 10% | growth inhibition [10, 17]: -21% | growth inhibition ([10]; at 11.0 µM): 18% | growth inhibition ([10]; at 33.0 µM): 81% (active) | growth inhibition [10, 18]: 80% (active) | growth inhibition ([10]; at 50.0 µM): 55.6% | growth inhibition ([10]; at 100.0 µM): 97% (active) | growth inhibition ([11]; at 1.2 µM): -17% | growth inhibition ([11]; at 3.7 µM): 2% | growth inhibition ([11]; at 11.0 µM): 11% | growth inhibition ([11]; at 33.0 µM): 68% | growth inhibition ([11]; at 100.0 µM): 93% (active) | growth inhibition ([12]; at 1.2 µM): 0% | growth inhibition ([12]; at 3.7 µM): 0% | growth inhibition ([12]; at 11.0 µM): 13% | growth inhibition ([12]; at 33.0 µM): 84% (active) | growth inhibition ([12]; at 100.0 µM): 97% (active) | growth inhibition ([13]; at 1.2 µM): 34% | growth inhibition ([13]; at 3.7 µM): 30% | growth inhibition ([13]; at 11.0 µM): 63% | growth inhibition ([13]; at 33.0 µM): 87% (active) | growth inhibition ([13]; at 100.0 µM): 97% (active) | growth inhibition ([15]; at 1.2 µM): 8% | growth inhibition ([15]; at 3.7 µM): 6% | growth inhibition ([15]; at 11.0 µM): 27% | growth inhibition ([15]; at 33.0 µM): 81% (active) | growth inhibition ([15]; at 100.0 µM): 94% (active)
